Source: PubChem BioAssay
In the library only some 1.1% were active in any assay of this set; here they are far more common.
AGP1 TOR yeast: modulators of TOR pathway AGP1-GFP in S. cerevisiae; S. cerevisiae AGP1-GFP multiplex flow cytometry, 3 h; GFP as percent of DMSO wells; GFP response vs DMSO, % at 10 µM; 320,000 tested, 0.02% active;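 active = GFP response relative to DMSO above a set limit, near screen average plus 3 SD, cut at about 150% in these data; inconclusive = fewer than 70 cells counted for the yeast strain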;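 also: median GFP channel fluorescence of the gated AGP1 strain per well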
LAP4 TOR yeast: yeast TOR pathway LAP4-GFP modulation; S. cerevisiae LAP4-GFP multiplex, flow cytometry GFP, 3 h; median GFP as percent of DMSO wells; GFP response vs DMSO, % at 10 µM; 320,000 tested, 0.34% active; AID 2023;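 active = GFP response vs DMSO above a set limit, about the screen mean plus 3 SD, cut at about 150% in these data; inconclusive = under 70 cell events counted for the yeast strain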
MEP2 TOR yeast: yeast TOR pathway MEP2-GFP modulation; S. cerevisiae MEP2-GFP strain, flow cytometry GFP, 3 h; 100% = DMSO control level; GFP response vs DMSO, % at 10 µM; 330,000 tested, 0.51% active;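 active = GFP response versus DMSO above a set limit, roughly screen mean plus 3 SD, cut at about 180% in these data; inconclusive = fewer than 70 cells counted for a yeast strain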;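 also: median GFP fluorescence of the barcode-gated MEP2-GFP cells per well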
VLA-4 inh: inhibition in a human VLA-4 binding assay; VLA-4 expressing cells, ligand binding flow cytometry; inhibition, % (about 7 µM as worked out from the volumes in the protocol); 330,000 tested, 0.2% active; in the data active = inhibition above about 50%
Target sequence (P13612 whole entry, looked up): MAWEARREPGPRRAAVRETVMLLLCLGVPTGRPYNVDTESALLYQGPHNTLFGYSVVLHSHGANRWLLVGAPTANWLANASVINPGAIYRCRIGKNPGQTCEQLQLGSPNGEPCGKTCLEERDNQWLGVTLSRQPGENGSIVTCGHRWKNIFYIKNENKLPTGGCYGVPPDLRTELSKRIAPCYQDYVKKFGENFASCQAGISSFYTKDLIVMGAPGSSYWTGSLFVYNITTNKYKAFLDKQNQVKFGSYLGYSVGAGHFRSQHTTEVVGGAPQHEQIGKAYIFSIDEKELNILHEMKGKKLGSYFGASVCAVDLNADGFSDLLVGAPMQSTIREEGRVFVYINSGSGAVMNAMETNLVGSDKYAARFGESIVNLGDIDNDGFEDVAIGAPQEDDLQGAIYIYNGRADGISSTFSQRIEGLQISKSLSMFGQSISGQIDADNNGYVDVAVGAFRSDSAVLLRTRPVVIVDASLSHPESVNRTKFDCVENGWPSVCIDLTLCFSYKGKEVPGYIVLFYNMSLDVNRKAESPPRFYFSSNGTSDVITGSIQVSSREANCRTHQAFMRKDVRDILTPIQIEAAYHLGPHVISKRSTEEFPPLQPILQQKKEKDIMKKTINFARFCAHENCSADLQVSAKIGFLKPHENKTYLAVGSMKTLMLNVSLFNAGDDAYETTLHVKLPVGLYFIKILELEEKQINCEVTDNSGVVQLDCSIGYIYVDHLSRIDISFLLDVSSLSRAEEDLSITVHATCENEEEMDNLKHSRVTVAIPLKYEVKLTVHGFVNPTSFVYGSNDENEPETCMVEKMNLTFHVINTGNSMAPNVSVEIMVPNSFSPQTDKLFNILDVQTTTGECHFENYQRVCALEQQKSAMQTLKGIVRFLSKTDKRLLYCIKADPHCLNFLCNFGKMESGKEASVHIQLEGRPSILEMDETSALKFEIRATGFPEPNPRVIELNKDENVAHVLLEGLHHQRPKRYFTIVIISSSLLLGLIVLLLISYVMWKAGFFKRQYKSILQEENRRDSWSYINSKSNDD
CIT2-GFP yeast: yeast TOR pathway CIT2-GFP modulation | GFP response vs DMSO, % at 10 µM | S. cerevisiae CIT2-GFP strain, flow cytometry, 3 h; 100 means same as DMSO wells | 320,000 tested, 0.065% active;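 active = GFP response relative to DMSO above a set limit, near the screen mean plus 3 SD, cut at about 150% in these data; inconclusive = Fewer than 70 cells measured for a yeast strain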;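 also: ratio of well median GFP fluorescence to mean of DMSO wells on the plate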
RPL19A-GFP yeast: modulators of TOR pathway RPL19A-GFP in S. cerevisiae | 330,000 tested, 0.3% active | S. cerevisiae RPL19A-GFP strain, flow cytometry, 3 h; stronger effect = lower value | AID 2025 | percent response vs DMSO, % at 10 µM;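 active = percent response vs DMSO below 50%; inconclusive = fewer than 70 events counted for the yeast strain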;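 also: median channel GFP fluorescence of the barcoded RPL19A-GFP strain; ratio of sample median GFP to plate DMSO average so 100% = DMSO; lower means less RPL19A-GFP as with rapamycin TOR inhibition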
The depositor's hits bear a star; i = inactive; ? = inconclusive; / = not tested or not shown; [ ] = another dose, or the depositor's remark.

SMILES	AGP1 TOR yeast	LAP4 TOR yeast	MEP2 TOR yeast	VLA-4 inh	CIT2-GFP yeast	RPL19A-GFP yeast
Nc1cc(Cl)ccc1C(=O)OCC(=O)N1CCCC1	101	100	102	7	107	100
CCOC(=O)c1c(-c2ccc(F)cc2)csc1NC(=O)CCN1C(=O)c2ccccc2C1=O	100	90	101	11	101	107
Cc1ccnc2nc(C(=O)Nc3nnc(CC(C)C)s3)nn12	102	110	114	21	118	107
Cc1cc(C=C2C(=O)c3ccccc3C2=O)c(C)n1-c1cccc(C(=O)O)c1	83	123	214*	5	106	104
CSc1nc(N2CCN(c3ccccc3Cl)CC2)c2ccccc2n1	100	154*	170	-108	128	100
CCCCOC(=O)Nc1ccc(S(=O)(=O)Nn2cnnc2)cc1	?	73	278*[may fluoresce violet]	6	?	39*[may fluoresce violet]
CC(CCN1C(Nc2ccccc2)=NC[C@@H]1C)c1ccccc1 (some centres not stated)	78	108	90	-3	67	94
CC1CC(C)CN(CC(=O)Nc2cc(S(=O)(=O)N3CCOCC3)ccc2N2CCCC2)C1 (configuration not stated)	97	93	105	-4	98	98
Cc1cc(C)c2c(n1)nn1c(NCCCN(C)C)cc(C)nc21	46	106	259*[may fluoresce violet]	-3	?	35*[may fluoresce violet]
Cc1cccc2c(N)c3c(nc12)N(C)CC3	105	103	111	-40	101	98
COC(=O)c1sccc1S(=O)(=O)NCc1ccc(S(N)(=O)=O)cc1	100	107	101	12	93	101
COC(=O)c1ccccc1NC(=O)COc1ccccc1	99	92	91	9	107	103
CCNC(=O)Nc1cc(OC)c(OC)cc1C(=O)O	111	114	104	-1	111	101
Brc1ccc(N=C/C=C/C=C/Nc2ccc(Br)cc2)cc1	135	413*[may fluoresce green]	430*[may fluoresce green]	-347	367*[may fluoresce green]	152
COC(=O)N1C(=O)[C@@](c2ccccc2)(C2CCCCC2)N1C(=O)OC	82	126	89	-1	62	92
CCC12OC(=N)C(C#N)(C1C)C(C#N)(C#N)C(c1ccccc1)O2 (configuration not stated)	15	95	204*[may fluoresce violet]	15	?	74
CCCN(c1ccccc1F)S(=O)(=O)c1cc(-c2cc(C)no2)ccc1OC	13	89	134	1	96	47*
CC(C)(C)c1ccc(-c2noc(-c3ccc4c(c3)CCO4)n2)cc1	101	109	98	-4	93	92
CC(C)CC(=O)Nc1ccc2ccccc2c1	89	104	95	12	90	95
Cc1onc(-c2ccccc2Cl)c1C(=O)N[C@@H](C)c1ccccc1	107	121	102	8	99	97
Cc1ccc(OCCOc2ccc(S(=O)(=O)N3CCCC3)cc2C(N)=O)cc1	95	97	92	1	102	97
CC(=O)Nc1ccc(NC(=O)C(C)Oc2ccc(Cl)cc2Cl)cc1 (configuration not stated)	95	97	104	16	103	100
COc1cc(NC(=O)c2c(OC)cccc2OC)ccc1NC(=O)c1cc2ccccc2o1	97	90	107	9	105	107
CCCCC(CC)CNC(=O)C(=O)c1ccccc1NC(C)=O (configuration not stated)	17	92	191*[may fluoresce violet]	10	?	41*[may fluoresce violet]
Clc1ccc(-c2csc(N/N=C/c3ccco3)n2)cc1	?	69	596*[may fluoresce violet]	0	?	26*[may fluoresce violet]
SMILES	AGP1 TOR yeast	LAP4 TOR yeast	MEP2 TOR yeast	VLA-4 inh	CIT2-GFP yeast	RPL19A-GFP yeast
Cc1ccc(CCNC(=O)CCS(=O)(=O)c2ccc3c(c2)oc(=O)n3C)cc1	?	91	207*[may fluoresce violet]	2	?	52
Cc1ccc(S(=O)(=O)N(CC(=O)NCc2ccncc2)Cc2ccccc2F)cc1	76	97	483*	-4	97	74
CCC(=O)N1CCc2cc(S(=O)(=O)NCCC(=O)Nc3ccc(OC)cc3)ccc21	103	100	91	-4	100	97
O=C(NCCCN1CCCC1)Nc1ccc(F)cc1	108	108	102	-5	104	104
CS(=O)(=O)N(CC(=O)Nc1ccccc1Br)Cc1ccccc1	97	94	106	5	101	101
CCOC(=O)CSc1nc2cc(C)ccc2cc1C#N	21	110	359*[may fluoresce violet]	-8	?	56
CCCNC(=O)COC(=O)c1ccc(S(=O)(=O)N2CCCC2)cc1	119	240*	264*	7	193*	114
Oc1ccccc1OCc1nc2ccccc2s1	?	111	179*[may fluoresce violet]	0	?	57
O=C(CSc1ncnc2c1oc1ccccc12)Nc1cccc(Cl)c1	?	105	223*[may fluoresce violet]	-4	?	60
CN1CCC(=O)N([C@H](COc2ccccc2)Cc2ccccc2)CC1	83	107	92	19	69	100
COC(=O)c1ccc(C(c2c(C)n(C)n(-c3ccccc3)c2=O)c2c(C)n(C)n(-c3ccccc3)c2=O)cc1	96	94	103	-1	105	102
Nc1ccc(S(=O)(=O)Nc2ncccn2)cc1	96	108	102	-2	84	105
Cc1cccn2c(=O)c3cc(C#N)c(=NC(=O)c4ccccc4)n(Cc4ccco4)c3nc12	22	96	257*[may fluoresce violet]	-22	?	44*[may fluoresce violet]
CCOc1ccccc1N(CC(=O)NC1CCCC1)C(=O)CCCC(=O)Nc1ccccn1	110	91	202*[may fluoresce violet]	19	?	101
Cc1cc(C)cc(C(=O)Nn2cnnc2)c1	87	86	104	18	92	93
C=C(C)[C@H]1CC=C(C)/C(=N/NC(=O)CNc2ccccc2OC)C1	?	119	223*[may fluoresce violet]	1	?	31*[may fluoresce violet]
Cc1cccc(C(=O)C2CCN(S(=O)(=O)c3ccc(C(=O)O)cc3)CC2)c1	104	99	107	3	100	100
O=C(NCCCSc1ccccc1)c1cc(Br)ccc1O	84	154*	110	1	99	107
O=c1nc2ccccc2c2n1CC(CN1CCN(c3ccc(F)cc3)CC1)N2 (configuration not stated)	?	81	94	-19	?	31*[may fluoresce violet]
CCCCNC(=O)n1c(SC)nc2ccccc21	12	119	379*[may fluoresce violet]	2	?	53
COc1ccc(NC(=S)NC(=O)c2ccccc2Cl)cc1	18	93	177*[may fluoresce violet]	7	?	79
